This excerpt belongs to a sample that is enriched for hits.
IL1B secr inh: qHTS for Inhibitors of Inflammasome Signaling: IL-1-beta AlphaLISA Primary Screen; THP-1 LPS/ATP IL-1B secretion, AlphaLISA, 16 h; stronger effect = lower value; 360,000 tested, 4.7% active; activity change, % at 57.5 µM; in the data active = activity change below about -50%; inconclusive = mostly about -30% to -49%
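Secreted IL-1B measured by AlphaLISA bead assay after 16 h compound exposure of THP-1 cells; compounds (final up to 57.5 uM) added 1 h before LPS (250 ng/mL) and ATP (1.25 mM) stimulation; lower signal means less secretion.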
HT1080NT lethal: qHTS for induction of synthetic lethality in tumor cells producing 2HG: qHTS for the HT-1080-NT fibrosarcoma cell line | HT-1080-NT fibrosarcoma viability, CellTiter-Glo ATP luminescence, 48 h | Potency, µM (highest dose often 46.1 µM), most hits filed as cytotoxic | 360,000 tested, 1.6% active;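 also: NT is the 2HG producing partner of a matched IDH1 knockdown line; nearly all actives have a fitted effect of over 55% in size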
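Fibrosarcoma NT cells, 750 per well in 5% FBS RPMI, were exposed to compound for 48 hours. Viability: CellTiter-Glo luminescence.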
HT1080 IDH1KD tx: qHTS for induction of synthetic lethality in tumor cells producing 2HG: qHTS for the HT-1080-IDH1KD cell line. HT-1080 IDH1 knockdown viability, ATP luminescence, 48 h. Potency, µM (highest dose often 46.1 µM), most hits filed as cytotoxic. 360,000 tested, 2% active. AID 686971, 2013
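In this qHTS, HT-1080 cells depleted of IDH1 are exposed for 48 h at 37 °C to compound titrations. Toxicity is scored from CellTiter-Glo luminescence, with DMSO as full viability and medium alone as none.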
DT40 TDP1 no CPT: qHTS for Inhibitors of human tyrosyl-DNA phosphodiesterase 1 (TDP1): qHTS in cells in absence of CPT; 420,000 tested, 15% active; AID 686978, 2013; DT40 Tdp1-/- hTDP1 cells, no CPT, ATP luminescence, 48 h; Potency, µM (titrated, usually from 46.2 µM), usual class: inhibitors; also: nearly all actives have a fitted effect of over 55% in size
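Readout: luminescence from CellTiter-Glo after 30 min in the dark at RT. Cells: DT40 Tdp1-/- with stable hTDP1, 400/well. Exposure: compounds alone, ≥48 hr, 37 °C.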
TDP1 cell CPT: qHTS for Inhibitors of human tyrosyl-DNA phosphodiesterase 1 (TDP1): qHTS in cells in presence of CPT. chicken DT40 Tdp1-/-;hTDP1 cells + 20 nM CPT, ATP luminescence, 48 h. Potency, µM (highest dose often 46.2 µM), most hits filed as inhibitors. 420,000 tested, 12% active. AID 686979, 2013; also: nearly all actives have a fitted effect of over 55% in size
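Chicken DT40 Tdp1-/- cells stably complemented with human TDP1 were seeded at 400 cells/well in medium containing 20 nM camptothecin, exposed to pin-transferred compounds, and grown at 37 °C for at least 48 hr. Viability was read as ATP luminescence.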
ALOX12 inh: Primary qHTS assay for inhibitors of human arachidonate 12S-lipoxygenase (ALOX12): Round 2; Polyunsaturated fatty acid lipoxygenase ALOX12 (Homo sapiens), P18054; purified 12hLO, xylenol orange hydroperoxide absorbance; Potency, µM (titrated, usually from 108 µM), usual class: inhibitors; 580,000 tested, 1.1% active; AID 1671190, 2021
Target sequence (P18054 whole entry, looked up): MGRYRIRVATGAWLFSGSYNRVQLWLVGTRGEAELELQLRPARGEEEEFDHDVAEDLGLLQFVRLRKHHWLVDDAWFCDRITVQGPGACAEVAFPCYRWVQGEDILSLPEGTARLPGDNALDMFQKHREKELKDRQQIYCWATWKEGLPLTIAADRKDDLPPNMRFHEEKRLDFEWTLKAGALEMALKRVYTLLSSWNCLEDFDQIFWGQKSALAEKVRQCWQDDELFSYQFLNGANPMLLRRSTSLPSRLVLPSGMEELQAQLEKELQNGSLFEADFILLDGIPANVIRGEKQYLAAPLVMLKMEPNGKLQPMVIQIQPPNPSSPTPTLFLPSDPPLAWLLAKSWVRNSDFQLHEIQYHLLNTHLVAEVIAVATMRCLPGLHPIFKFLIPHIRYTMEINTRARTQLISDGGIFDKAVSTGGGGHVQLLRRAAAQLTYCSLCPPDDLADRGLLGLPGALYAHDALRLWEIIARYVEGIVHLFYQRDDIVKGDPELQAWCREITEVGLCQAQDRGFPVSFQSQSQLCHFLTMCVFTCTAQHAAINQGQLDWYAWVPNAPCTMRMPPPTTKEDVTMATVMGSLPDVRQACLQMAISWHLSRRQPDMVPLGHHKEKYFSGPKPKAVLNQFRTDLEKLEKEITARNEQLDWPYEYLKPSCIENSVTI
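Hydroperoxide product was detected by ferrous iron/xylenol orange as the 573 to 405 nm absorbance ratio. Arachidonic acid at 40 uM (final) was turned over for 30 min at room temperature by 150 nM human 12hLO, pH 7.0 Hepes buffer, after 15 min compound preincubation.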
A number is an active result; i = inactive; ? = inconclusive; nt = no result shown; ! = repeats disagree. Unless noted, calls follow the shape of the dose curve; as a rule, active = well fitted curve in the direction sought with a large enough effect; inconclusive = small, poorly fitted or top-dose-only effect, or another doubt; inactive = no such curve, though single readings can be large; an effect the other way counts as inactive or inconclusive.

SMILES	IL1B secr inh	HT1080NT lethal	HT1080 IDH1KD tx	DT40 TDP1 no CPT	TDP1 cell CPT	ALOX12 inh
CN(C)P(=NC(=S)c1cccn1C)(N(C)C)N(C)C	i	?	i	4.1µM	8.2µM	40µM
CCOc1ccc(CN2CCN(c3cccc(C)c3C)CC2)cc1	nt	nt	nt	nt	nt	i
N#Cc1cccc(-c2ccc3n(c2=O)C[C@H]2C[C@@H]3CN(C(=O)Nc3ccccc3)C2)c1	nt	nt	nt	nt	nt	i
COCC(=O)N1CCCC(C(=O)N2CCC(C#N)(c3ccccc3)CC2)C1 (stereo not drawn)	nt	nt	nt	nt	nt	i
O=C(CCl)c1ccc(O)c(O)c1	nt	nt	nt	11µM	?	nt
Cc1nc(-c2ccccc2)cc([C@H]2CN3CC[C@H]2C[C@@H]3CNS(=O)(=O)Cc2ccccc2)n1	nt	nt	nt	nt	nt	i
C=C1C(O)[C@@H]2O[C@]3(CC[C@H](/C=C/C(C)[C@@H]4CC(C)=CC5(O[C@H](C[C@@](C)(O)C(=O)O)CCC5O)O4)O3)CC[C@H]2O[C@@H]1C(O)CC(C)[C@H]1OC2(CCCCO2)CCC1C (stereo partly drawn)	?	?	0.0082µM	0.15µM	0.16µM	nt
COc1ccc(CC2c3cc(OC)c(OC)cc3CCN2C)cc1OC (stereo not drawn)	i	i	i	23µM!	18µM!	i
COC(=O)C1=C(c2c(C)noc2C)C[C@@H]2CC[C@H]1N2C(=O)N1CCOCC1	i	i	i	i	i	i
CC/C(=N\Nc1ccccc1)c1c(O)[nH]c(=O)[nH]c1=O	i	?	3.26µM	i	i	?
Cc1ccccc1-n1c(O)c(/C=C2/C(c3ccccc3)=Nc3ccccc32)c(=O)[nH]c1=O	?	?	?	4.6µM	4.6µM	i
COCCNC(=O)[C@H]1CN2CCC1C[C@@H]2Cn1cc(CCO)nn1 (stereo partly drawn)	nt	nt	nt	nt	nt	i
CCC(c1nnnn1C1CCCCC1)N1CCC2(CC1)C(=O)NCN2c1ccccc1 (stereo not drawn)	i	i	i	?	?	i
COC(=O)C1=C(c2ccc(OCc3ccccc3)cc2)C[C@@H]2CC[C@H]1N2C(=O)NCc1ccc(OC)c(OC)c1	i	i	i	23µM	18µM	i
CC(=O)OC1C(O)C2=C3C4(C)C1C(C)(C)C(=O)CC4C3(O)C(OC(C)=O)C1(CC1C)C2=O (stereo not drawn)	-121.1	i	i	7.31µM	5.8µM	i
COc1cccc(/C=C2\N=C(c3cncc(Br)c3)OC2=O)c1	i	i	i	23.1µM	?	i
COC(=O)C1=C(C(=O)OC)C2OC1c1cc3ccccc3cc12	i	?	3.26µM	0.731µM	0.461µM	i
COc1ccc(CNCCc2c(C)[nH]c3ccc(OC(F)(F)F)cc23)c(OC)c1	-95.5	20.6µM	23.1µM	1.84µM	4.61µM	?
Cc1ccc(-c2cc(-c3ccc(C)cc3)[n+](-c3ccc(C(=O)[O-])cc3)c(-c3ccc(C)cc3)c2)cc1	i	i	i	?	?	?
Cc1ncc2c(n1)C[C@@H]1CC[C@H]2N1S(=O)(=O)c1ccc2c(c1)C(C)(C)C(=O)N2	nt	nt	nt	nt	nt	i
COc1ccc2c(c1)C1(CCNC1)C(=O)N2 (stereo not drawn)	nt	nt	nt	nt	nt	i
Cc1nc(-c2ccccc2Br)cc([C@H]2CN3CC[C@H]2C[C@@H]3CNC(=O)c2ccccc2)n1	nt	nt	nt	nt	nt	i
O=c1[nH]c(=S)n(C2CC2)c(O)c1/C=N/Nc1cccc2ccccc12	i	i	i	?	16.4µM	?
